The campaign covered roughly 48,000 compounds. About 13,000 (27%) showed an effect of 50% or more. The list shows a part of the results.
system: Wolbachia pipientis; test: Anti-Wolbachia Cell-Based Screen; format: functional; parameters: scale not given: in the data most compounds retested in dose-response had high values; settings: 5 µM

Point of comparison: `NC(=O)CSc1ccccc1NC(=O)C1CCCC1`, “Percent Effect” value 99.94%. Against it:
- CS(=O)(=O)N1CCC(NCC2(N3CCOCC3)CCCCC2)CC1 — lower, -12.17%
- COc1cc2cc(C(=O)N[C@@H](C)C(=O)O)n(C)c2c(OC)c1OC — lower, 6.023%
- CC(C)Cc1ncc(CNc2cnccc2CO)s1 — lower, 2.618%
- CC(C)n1cnc2c1C(C(=O)NCCO)N(Cc1ccccc1)CC2.O=C(O)C(F)(F)F (stereo unspecified) — lower, 2.168%
- CN(C1CCc2ccccc2C1)S(C)(=O)=O (stereo unspecified) — lower, -5.064%
- COCCN(CC(F)F)c1cc(COC)nc2ncnn12 — lower, 3.034%
- CCn1ccnc1CN1CCCN(C(=O)Cn2nc(C)cc2C)CC1 — lower, -3.678%
- COCC(=O)N1CCN(Cc2nnc(C(C)(C)C)o2)CC1 — lower, -20.23%
- CCC(=O)N1CCCN(C(=O)c2cc(C)cc(Br)c2O)CC1 — lower, 5.319%
- COC(=O)N1CCCN(Cn2nc(C)c(Br)c2C)CC1 — lower, 92.29%
- COC(=O)N1CCCN(C(=O)c2cccc3cccnc23)CC1 — lower, -4.967%
- CCC(=O)N1CCCN(Cn2nc(C)c(Br)c2C)CC1 — higher, 116.5%
- COCC(=O)N1CCN(Cn2nc(C)c(Br)c2C)CC1 — higher, 100.8%
- CCn1c(CN2CCCN(C(=O)OC)CC2)nc2c(F)cccc21 — lower, -3.965%
- COCC(=O)N1CCCN(Cc2c(C)nc3ccc(Cl)cn23)CC1 — lower, -0.9556%
- O=C(CCCn1nnc(-c2ccc(F)cc2)n1)N1CCOCC(CO)C1 (stereo unspecified) — lower, -1.392%
- CCCN(Cc1nccn1C)C(=O)c1cnn[nH]1 — lower, -16.97%
- CC(C)(C)c1c[nH]c([C@@H]2COCCN2C2CCCCC2)n1 — lower, -16.61%
- Cc1nn(C2CCCCC2)c2nc(C(C)(C)CN3CCOCC3)[nH]c12 — higher, 104.5%
- CC(CN1CCOCC1)NCc1nncn1C1CCCCC1 (stereo unspecified) — lower, -12.38%
- Cc1nn(-c2ccccc2)c2nc(C(C)(C)CN3CCN(C)CC3)[nH]c12 — higher, 102.6%
- Cc1nn(-c2ccccc2)c(C)c1-c1ccnc(N2CCC(O)CC2)n1 — lower, -6.995%
- Cc1nn(C2CCCC2)c2nc(C(C)(C)CN3CCN(C)CC3)[nH]c12 — lower, 98.14%
- Cn1ncc2c(NCCCOc3cccnc3)nc(C3CCCC3)nc21 — lower, 15.74%
- CCn1cnnc1C1CCN(C(=O)c2ccc(Cl)cc2OC)CC1 — lower, 99.28%
- CCn1cnnc1C1CCN(C(=O)COc2ccccc2OC)CC1 — lower, 7.042%
- CCn1cnnc1C1CCN(C(=O)Cc2ccc(OC)c(F)c2)CC1 — lower, -0.6685%
- CCn1cnnc1C1CCN(C(=O)c2cc(OC)ccc2OC)CC1 — higher, 101%
- CCn1cnnc1C1CCN(C(=O)c2ccccc2OC)CC1 — lower, -6.439%
- CCn1cnnc1C1CCN(C(=O)c2cc(F)ccc2OC)CC1 — higher, 106.7%
- CCn1cnnc1C1CCN(C(=O)c2cccc(OC)c2OC)CC1 — lower, 96.27%
- CCn1cnnc1C1CCN(C(=O)COc2ccc(Cl)cc2)CC1 — lower, 6.006%
- COc1ccc(CC(=O)N2CCC(c3nncn3C)CC2)cc1F — lower, -9.824%
- O=C(O)C(F)(F)F.O=C([C@H]1COC[C@H]2CN(C3CCCC3)C[C@H]21)N1CCCCO1 — lower, -5.445%
- O=C(Cc1cccc(Cl)c1)Nc1cnccc1SCCCO — lower, 7.035%
- COc1ccc(CNc2nncs2)cc1F — lower, -12.2%
- O=C(Nc1ccc(OC(F)F)cc1)N1CCC(c2nnc[nH]2)CC1 — lower, -4.065%
- NC(=O)CSc1ccccc1NCc1nc(C2CC2)no1 — lower, -3.279%
- CC(C)(C)CC(=O)Nc1ccccc1SCC(N)=O — higher, 103.7%
- CCCN1CCC(N(C)CCC(=O)Nc2ccccc2SC)CC1 — lower, -1.207%
- CNC(=O)Cc1ccccc1NC(=O)C1CCN(C2CCCCC2)C1 (stereo unspecified) — lower, -1.289%
- CNC(=O)Cc1ccccc1NC(=O)C1CCCC1 — lower, 5.338%
- NC(=O)CSc1ccccc1NC(=O)C1CCCCC1 — lower, 84.77%
- CC(=O)N1CCCC(C(=O)Nc2ccccc2Cc2ccccc2)C1 (stereo unspecified) — lower, 4.475%
- NC(=O)CSc1ccccc1NCc1nc(Cc2ccccc2)no1 — lower, -16.37%
- NC(=O)CSc1ccccc1NC(=O)CC1C=CCC1 (stereo unspecified) — higher, 119.4%
- CSc1ccccc1NC(=O)CCN1CCC(C(=O)N(C)C)CC1 — lower, 8.025%
- O=C(Nc1cccnc1-n1cncn1)C1CCC1 — lower, -13.11%
- CCc1ccc(CN(CCN(C)C)Cc2ccc(C)s2)nc1 — lower, 19.31%
- CN(C)CCN1CCOCC2(C1)CN(Cc1nccs1)CCO2.O=C(O)C(F)(F)F.O=C(O)C(F)(F)F.O=C(O)C(F)(F)F (stereo unspecified) — lower, -2.784%
- Cn1nnc2c1CCN(Cc1ccncc1)C2COCc1ccccc1.O=C(O)C(F)(F)F.O=C(O)C(F)(F)F (stereo unspecified) — lower, 7.235%
- CCn1cc(CN2CCCN(C(=O)c3ccoc3)CC2)cn1 — lower, 93.78%
- CCn1cc(CN2CCCN(C(=O)c3ccn(C)c(=O)c3)CC2)cn1 — lower, -5.674%
- Cn1cc(CN2CCCC3(CCN(C(=O)c4ccoc4)C3)C2)cn1 (stereo unspecified) — lower, -4.278%
- Cc1ccoc1C(=O)N1CCCN(Cc2cnn(C)c2)CC1 — lower, 85.33%
- CCn1cc(CN2CCCN(C(=O)c3ccco3)CC2)cn1 — higher, 139.7%
- CC(C)CCc1noc(CN2CCCN(C(=O)c3ccco3)CC2)n1 — lower, -6.659%
- CC(C)n1cc(CN2CCCN(C(=O)c3ccco3)CC2)cn1 — lower, 13.14%
- CC(C)n1cc(CN2CCCN(C(=O)c3ccoc3)CC2)cn1 — lower, -9.039%
- CCn1cc(CN2CCCN(C(=O)c3ccc(C)nc3)CC2)cn1 — higher, 109.5%
- Cc1cccc(C(=O)N2CCCN(Cc3cnn(C)c3)CC2)n1 — lower, -11.33%
- Cn1cc(CN2CCCN(C(=O)c3cc[nH]n3)CC2)cn1 — lower, -7.081%
- CCc1cccc(NC(=O)CCC(=O)N(C)Cc2nc(C)c[nH]2)c1 — lower, -13.69%
- O=C(O)c1cc(-c2ccoc2)cc(S(=O)(=O)NCc2ccccn2)c1 — lower, 3.348%
- c1cncc(COCC2CN(Cc3ccncc3)Cc3ccnn3C2)c1 (stereo unspecified) — lower, -8.453%

From ChEMBL document CHEMBL3988442, “University of Dundee, Small-Polar-MMV Screening Library” (2021)
